Reference: PubChem BioAssay (NCI)
About 79,000 compounds went through this panel and 15% of them were active in at least one assay; those are over-represented in the sample as a whole. Calls of active or inactive are those of the source. No stated cut-off is given here; in the data, active means growth inhibition above about 70%; inactive means the rest.

Test: NCI Yeast Anticancer Drug Screen. Data for the rad50 strain (AID 155);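 further: 0% = growth of vehicle-only cultures of the same strain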
Conditions: S. cerevisiae rad50 strain growth inhibition; at 50.0 µM; stronger effect = higher value
Procedure: Growth inhibition of yeast strains with defined genetic alterations is measured as a screen for potential anti-cancer activity. Selected strains with alterations in DNA damage repair or cell cycle control were exposed to compounds and growth inhibition was measured relative to vehicle treated controls. The strain used in this assay is rad50

| Structure (SMILES) | growth inhibition |
| --- | --- |
| CC1Oc2ccc3ccccc3c2C(C)N1C (stereo not given) | -0.55% (inactive) |
| Cc1nc2ccc(S(=O)(=O)Nc3ccccc3Cl)cc2c(=O)n1NC(=O)CNc1ccccc1Cl | 26.4% (inactive) |
| C(=C/c1ccc(/C=C/C=C\c2ccccc2)cc1)/C=C/c1ccccc1 | -4.1% (inactive) |
| CSc1cc2c(cc1N)C(=O)c1ccccc1-2 | 12.5% (inactive) |
| CC(C)C1=CC2=C(C(=O)C1=O)C13CCCC(C)(C)C1CC2OC3=O (stereo not given) | 14.3% (inactive) |
| CC(=O)OCC(OC(C)=O)C(OC(C)=O)C(C=NN(C(C)=O)S(=O)(=O)c1ccc(/C=C2\NC(=O)NC2=O)cc1)OC(C)=O (stereo not given) | -4.6% (inactive) |
| CCCCCCCCCCCCCCCCCC(=O)NCC[N+](C)(C)C | 99% (active) |
| Clc1nncc(SCc2ccccc2)c1SCc1ccccc1 | 17.2% (inactive) |
| N#CCc1cn(-c2ccccc2)nn1 | -7.85% (inactive) |
| Cn1cnc(CC(=O)O)c1 | 4.85% (inactive) |
| COc1ccc(NC=O)c(C)c1 | -10.5% (inactive) |
| CC(=O)CC(=O)NC1CCCC1 | -25.8% (inactive) |
| Cn1c2ccccc2c2c(-c3ccccc3)cc3c(c21)C(=O)C=CC3=O | -15.3% (inactive) |
| Cc1[nH]nc2c1NC(=O)OC(C)C2 (stereo not given) | 11.8% (inactive) |
| CCC(CC)=C(c1ccc(C)cc1)c1ccc(C)cc1 | -25.2% (inactive) |
| NCCCc1ccc2oc3ccccc3c2c1 | 23.8% (inactive) |
| OCc1ccc(F)cc1 | -6.35% (inactive) |
| CCOC(=O)C(OC(C)=O)(C(=O)OCC)C(O)c1cccnc1 (stereo not given) | 15.1% (inactive) |
| COC(=O)C(CNc1ccc(S(N)(=O)=O)cc1)=[N+]=[N-] | 7.4% (inactive) |
| O=C(CI)Nc1ccc(Cl)c(Cl)c1 | 99.7% (active) |

| Structure (SMILES) | growth inhibition |
| --- | --- |
| CC(Cc1ccco1)C(=O)O (stereo not given) | 9.2% (inactive) |
| OC[C@@H]1C2CCC([C@@H]1CO)C2(Cc1ccccc1)Cc1ccccc1 | 5.9% (inactive) |
| O=C(CC(O)(C(F)(F)F)C(F)(F)F)C(CCCl)C(O)(C(F)(F)F)C(F)(F)F (stereo not given) | 17.6% (inactive) |
| O=C(NNCCO)C(O)C(O)C(O)C(O)CO (stereo not given) | -31.4% (inactive) |
| Nc1nnc(-c2ccccc2)s1 | -11.8% (inactive) |
| CCOC1(C)OC2OC(COC(c3ccccc3)(c3ccccc3)c3ccccc3)C(OC(=O)c3ccccc3)C(OC(=O)c3ccccc3)C2O1 (stereo not given) | -3.5% (inactive) |
| CNc1ncnc2nc[nH]c12 | 16.2% (inactive) |
| CC1(C)COC(C23C4C5C2C2C3C4C52I)=N1 (stereo not given) | 25.9% (inactive) |
| O=C(c1ccccc1)c1cc(Cl)ccc1NCn1nnc2ccccc21 | -47.9% (inactive) |
| CN(C)c1ccc(/C=N/NC(=O)c2cnc3ccccc3c2)cc1 | -7.05% (inactive) |
| CCOC(=O)c1c(/C=N\Nc2ccccc2)nc2ccccc2c1-c1ccccc1 | 11.7% (inactive) |
| C(=N\N=C\c1ccccn1)/c1ccccn1 | 9.65% (inactive) |
| CCOc1cc(/C=C2/C=C(c3ccc(OC)cc3)OC2=O)ccc1O | -13.9% (inactive) |
| O=P(O)(O)c1ccc(-c2ccc(P(=O)(O)O)cc2)cc1 | -4.7% (inactive) |
| CCC(=O)CC(=O)C(=O)OC | 6.25% (inactive) |
| CCC(C(=O)NC(C)c1ccc(-c2ccccc2)cc1)c1ccccc1 (stereo not given) | 5.1% (inactive) |
| CC1CCCCN1S(=O)(=O)N(C)C (stereo not given) | 8.65% (inactive) |
| Cn1ccc2c3ccsc3ccc21 | 21.8% (inactive) |
| COC(=O)CCOc1ccc(C)cc1 | 28.2% (inactive) |
| CCC(O)(Cc1ccccc1)C(C(=O)O)c1ccccc1 (stereo not given) | -32% (inactive) |
